The list is not random: actives were taken first. Their share in the collection is about 3.6%.
APOBEC3A inh – APOBEC3A ssDNA deaminase inhibitors, primary screen, selectivity assay for APOBEC3G inhibitor project, biochemical, FAM/TAMRA oligo cleavage fluorescence. inhibition, % at 20 µM. recombinant A3A, FAM/TAMRA ssDNA deamination fluorescence. AID 493011, 2011. 330,000 tested, 0.41% active;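 active = at least 40% inhibition at 20 µM here, with at most 30% in a related deaminase screen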
A3G deaminase – APOBEC3G DNA deaminase inhibitors, primary screen, biochemical, fluorescence, single-stranded DNA substrate, uHTS. inhibition, % at 20 µM. recombinant A3G, ssDNA deamination FAM/TAMRA fluorescence. AID 493012, 2011. DNA dC->dU-editing enzyme APOBEC-3G (Homo sapiens), Q9HC16. 330,000 tested, 0.28% active;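 active = inhibition of at least 40% at 20 µM, with no more than 30% in the related APOBEC3A deaminase screen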
PHOSPHO1 inh – PubChem AID 1565; recombinant PHOSPHO1, absorbance phosphatase assay; inhibition, % at 13.3 µM; 290,000 tested, 1.1% active; in the data active = inhibition above about 60%
Target sequence (Q8TCT1 whole entry, looked up): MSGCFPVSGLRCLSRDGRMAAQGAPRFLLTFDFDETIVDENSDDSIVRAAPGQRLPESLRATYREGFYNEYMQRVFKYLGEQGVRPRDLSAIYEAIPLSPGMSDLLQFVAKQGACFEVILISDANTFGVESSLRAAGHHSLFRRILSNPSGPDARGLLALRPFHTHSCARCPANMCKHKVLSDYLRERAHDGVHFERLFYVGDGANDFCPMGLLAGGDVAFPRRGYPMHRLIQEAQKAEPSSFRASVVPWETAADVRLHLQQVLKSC
Wnt act – Wnt/beta-catenin pathway activators, primary screen, cell-based, plate reader, single point; 300,000 tested, 1.2% active; AID 743398, 2014; Wnt/beta-catenin reporter cell assay, activator; activation, % at 9.35 µM; in the data active = activation above about 30%, passing the limit was not always enough
esBAF inh – Bmi1 luciferase reporter increase in mESCs, primary screen, esBAF inhibitor project, mouse ES cells, Bmi1 luciferase knock-in, single point; 350,000 tested, 2% active; reporter increase, % at 12.5 µM; AID 602393, 2012; 24 h; 100% = twice the neutral-well signal; in the data active = activation above about 40%;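 also: a rise in the Bmi1 reporter signal indicates esBAF inhibition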
MITF act – activators of MITF-driven TRPM1 promoter reporter, primary screen, cell-based, SK-MEL-5, luciferase, single point; SK-MEL-5 TRPM1-promoter luciferase, 24 h; % of positive control, neutral wells = 0; activation, % at 12.5 µM; 300,000 tested, 0.75% active;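 active = mean activation of at least 80% with every replicate also reaching 80%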
Hits are given with their value.

Screening CO[C@H]1CN(C)C(=O)c2ccc(NS(C)(=O)=O)cc2OC[C@@H](C)NC[C@@H]1C returned esBAF inh inactive.
Cc1ccccc1C(=O)O/N=C(\N)c1ccncc1 was read as APOBEC3A inh inactive, A3G deaminase inactive, PHOSPHO1 inh inactive, Wnt act 40.1 and MITF act inactive.
`O=[N+]([O-])c1ccc(-c2cn3ccccc3n2)cc1` gave APOBEC3A inh inactive, A3G deaminase inactive and Wnt act 34.5.
Cc1c(C(=O)NCc2ccco2)sc2nc(-c3ccccc3)cn12 was read as APOBEC3A inh inactive, A3G deaminase inactive, PHOSPHO1 inh inactive, Wnt act inactive and esBAF inh 48.
For COc1ccccc1/C=C1\NC(=S)N(CC2CCCO2)C1=O (stereo not drawn) the results were APOBEC3A inh inactive, A3G deaminase inactive, PHOSPHO1 inh 97.4, esBAF inh inactive and MITF act inactive.
For C[C@H](CO)N1C[C@H](C)[C@@H](CN(C)C(=O)Nc2ccccc2)OCCCC[C@H](C)Oc2ccc(NC(=O)Nc3cccc4ccccc34)cc2C1=O the results were esBAF inh inactive.
`COc1ccc(NC(=O)/C=C/c2cccc(F)c2)cn1` gave APOBEC3A inh inactive, A3G deaminase inactive, PHOSPHO1 inh inactive, Wnt act 36 and MITF act inactive.
COc1ccc(N2C(=O)c3ccccc3NC2(C)C)cc1 was read as APOBEC3A inh inactive, A3G deaminase inactive, PHOSPHO1 inh inactive, Wnt act inactive, esBAF inh inactive and MITF act inactive.
Nc1c(Cl)ncnc1N/N=C/c1ccnc2ccccc12 was read as APOBEC3A inh inactive, A3G deaminase inactive, PHOSPHO1 inh inactive, Wnt act inactive, esBAF inh inactive and MITF act inactive.
`CCCCSc1nc2c(cnn2-c2ccccc2)c(=O)n1N` gave APOBEC3A inh inactive, A3G deaminase inactive, PHOSPHO1 inh inactive, Wnt act inactive and MITF act inactive.
For CCCC(=O)Nc1nc(C)c(-c2csc(Nc3ccccc3C)n2)s1 the results were APOBEC3A inh inactive, A3G deaminase inactive, PHOSPHO1 inh inactive, Wnt act inactive, esBAF inh inactive and MITF act inactive.
Screening Cc1ccc(/C=C2\SC(N3CCCCC3)=NC2=O)cc1 returned APOBEC3A inh inactive, A3G deaminase inactive, Wnt act inactive, esBAF inh 42.3 and MITF act inactive.
Screening CNC[C@@H]1Oc2cc(-c3cccnc3)ccc2S(=O)(=O)N([C@H](C)CO)C[C@H]1C returned esBAF inh inactive.
CC(C)(C)NC(=O)NC(=O)COC(=O)c1c(F)cccc1Cl was read as APOBEC3A inh inactive, A3G deaminase inactive, PHOSPHO1 inh inactive, Wnt act inactive, esBAF inh 50 and MITF act inactive.
O=C(O)c1ccc(/C=C(\c2nc3ccccc3[nH]2)c2nc3ccccc3s2)cc1 was read as APOBEC3A inh inactive, A3G deaminase inactive, PHOSPHO1 inh inactive, Wnt act 41.6 and MITF act inactive.
COC(=O)Cn1c(SCc2ccccc2)nc2ccccc21 was read as APOBEC3A inh inactive, A3G deaminase inactive, PHOSPHO1 inh inactive, esBAF inh 49 and MITF act inactive.
`COc1ccc(CN(C)C[C@@H]2OCCCC[C@@H](C)Oc3ccc(NC(=O)NC(C)C)cc3C(=O)N([C@@H](C)CO)C[C@@H]2C)cc1` gave esBAF inh inactive.
For CCN(CC)C(=O)c1ccc(COc2ccccc2Br)o1 the results were APOBEC3A inh inactive, A3G deaminase inactive, PHOSPHO1 inh inactive, esBAF inh 73.1 and MITF act inactive.
Cc1ccc(-n2cc(C(C)(C)C)[nH]c2=S)cc1 was read as APOBEC3A inh inactive, A3G deaminase inactive, PHOSPHO1 inh 93, Wnt act inactive and esBAF inh inactive.

Screening results as filed in PubChem.
